PAX8 reporter – inhibitors of PAX8 transcriptional activity in RMG-I cells | RMG-I TPO-luciferase reporter, SteadyGlo, 24 h | inhibition, % at 12.6 µM | 360,000 tested, 1.2% active;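 active = mean replicate inhibition at least 60% with every replicate also reaching 60%; inconclusive = only one of the two criteria is met; inactive = mean below 60% and not all replicates reaching 60%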;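 also: luciferase light reporting Pax8 driven TPO promoter activity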
MITF TRPM1 inh – reduces MITF-dependent TRPM1 promoter luciferase signal | 330,000 tested, 0.83% active | AID 488899 | SK-MEL-5 TRPM1 promoter luciferase, 24 h | inhibition, % at 12.5 µM;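 active = mean inhibition across replicates of 60% or more, whatever share of single replicates reaches that level; inconclusive = some that reach 60%, reason not given; inactive = mean inhibition across replicates below 60%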
EBV LMP1 NFkB – inhibitors of Epstein-Barr LMP1-induced NF-kappaB reporter | inhibition, % at 12.5 µM | AID 504558 | LMP1-induced NF-kappaB luciferase reporter cells, luminescence | 350,000 tested, 0.69% active; in the data active = inhibition above about 41%; inconclusive = no clear call, values can overlap the other calls
Peg3 prom inh – inhibitors of Peg3 promoter; HeLa PEG-Prom luciferase reporter, luminescence, overnight; inhibition, % at 20 µM; 360,000 tested, 1.7% active; AID 588405;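 active = inhibition of at least 50% at 20 µM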
HIF-2a block – inhibitors of HIF-2a; inhibition, % at 18.8 µM; AID 624352; 786-0 RCC cells HIF-2a reporter, luciferase luminescence, overnight; 360,000 tested, 0.72% active;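 active = inhibition of the luminescence signal of 40% or more relative to plate controls, in a single-dose primary screen at 18.75 µM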
Shn3 inh set2 – Schnurri-3 reporter inhibition in Clone20 osteoblasts | Clone20 osteoblast Shn3 3'UTR firefly luciferase, 24 h | inhibition, % at 12.5 µM | 360,000 tested, 0.52% active;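 active = mean inhibition of at least 75% with every replicate also reaching 75%; inconclusive = mean inhibition at least 75% but some replicate below; inactive = mean inhibition below 75%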
Hits are given with their value; . = inactive; ? = inconclusive; / = no result shown; ! = not active in a repeat. This is a sample that favours compounds with a hit; in the whole collection about 2.8% have one here.

SMILES	PAX8 reporter	MITF TRPM1 inh	EBV LMP1 NFkB	Peg3 prom inh	HIF-2a block	Shn3 inh set2
CCCCCc1c(-c2ccccc2OC)ncn1CCc1ccccc1OC	99	/	/	/	.	/
COc1ccccc1N(C)S(=O)(=O)c1ccc(C(=O)Nc2cccc(S(=O)(=O)N3CCOCC3)c2)cc1	.	.	.	50	.	.
CCN(Cc1ccccc1)S(=O)(=O)c1ccc(C(=O)N(CCCN(C)C)c2nc3cc(OC)ccc3s2)cc1	.	63	.	.	.	.
CCCC(=O)Nc1ccc(C(=O)N/N=C/c2ccc([N+](=O)[O-])o2)cc1	.	.	.	.	.	.
COC(=O)/C=C/c1ccc2c(c1)S(=O)(=O)N(Cc1ccc(OC)cc1)[C@H]2CC(=O)OC	.	.	.	.	.	.
Cc1ccc(-c2nn(-c3ccccc3)cc2CO)cc1	.	.	.	.	.	.
COCC#Cc1ccc([C@H]2[C@H](CO)N3CCCCN(S(=O)(=O)c4cccc(OC)c4)C[C@@H]23)cc1	.	/	/	/	/	/
CCN1CCN(Cc2ccc(NC(=O)c3cc(NC(=O)c4cc5cccc(OC)c5o4)cc(OC)c3)cc2C(F)(F)F)CC1	90!	.	.	104	.	99
C/C(=N\Nc1ncc(Cl)cc1Cl)c1ccccn1	/	95	85	71	.	86
COc1ccc(NC(=O)Nc2nc(C(N)Cc3ccc(C(F)(F)F)cc3)cs2)cc1 (centres undefined)	.	/	/	98	.	.
O=C(CCCN1C(=O)/C(=C/c2cccs2)SC1=S)Nc1cccnc1	.	.	.	.	.	.
CO[C@H]1CN(C)C(=O)c2cc(C#N)ccc2OCC[C@@H]2CC[C@@H](OC)[C@@H](CN(C)C(=O)[C@H]1C)O2	.	/	/	/	/	/
CN(C)CCCNc1nc2sc3c(c2c(=O)n1CCc1ccccc1)CCCCC3	.	64.6	.	113.2	.	.
OC(COC(c1ccccc1)c1ccccc1)CN1CCOCC1 (centres undefined)	.	.	.	.	.	.
COc1cc(OC)nc(Nc2nc(C(N)Cc3ccc(F)cc3)cs2)n1 (centres undefined)	.	/	/	96	.	.
COc1ccc2cc(C(=O)N3CCN(Cc4ccc5c(c4)OCO5)CC3)[nH]c2c1	.	.	.	.	.	.
CS(=O)(=O)Nc1ccc2c(c1)[C@H]1C[C@@H](CC(=O)NCCc3ccccc3)O[C@H](CO)[C@H]1O2	.	/	/	/	/	/
CN(C)CCCNC(=O)C[C@@H]1CC[C@@H]2[C@H](COc3ccc(NC(=O)c4ccc5c(c4)OCO5)cc3C(=O)N2C)O1	.	/	/	/	/	/
Cn1c(=O)c([N+](=O)[O-])c(-n2ccnc2)c2ccccc21	.	89	.	55	.	.
COc1ccc(OCC(=O)c2c[nH]c3ccccc23)cc1	.	.	.	.	.	.
COc1ccc(S(=O)(=O)N(C)C[C@@H]2OCCCC[C@@H](C)Oc3ccc(NC(=O)Nc4c(C)noc4C)cc3C(=O)N([C@@H](C)CO)C[C@@H]2C)cc1	.	/	/	/	/	/
Clc1cc(Br)ccc1OCCn1ccnc1	.	.	.	.	.	.
Cc1c(NC(=O)c2ccc([N+](=O)[O-])o2)cccc1-c1nc2ncccc2o1	?	78	.	83	.	.
CC(=O)c1ccc(-n2nnnc2SCC(=O)N2CCc3ccccc3C2)cc1	/	.	49	.	.	.
CN(C)NC1=CC(=[N+]2CCCC2)CC(C)(C)C1	.	.	.	.	.	.
SMILES	PAX8 reporter	MITF TRPM1 inh	EBV LMP1 NFkB	Peg3 prom inh	HIF-2a block	Shn3 inh set2
Cc1noc(C)c1S(=O)(=O)N(C)C[C@@H]1OCCCC[C@@H](C)Oc2ccc(NC(=O)CCCN(C)C)cc2C(=O)N([C@@H](C)CO)C[C@H]1C	.	/	/	/	/	/
CC(C)CC#Cc1ccc2c(c1)O[C@H](CN(C)C(=O)CC1CC1)[C@@H](C)CN([C@H](C)CO)S2(=O)=O	.	/	/	/	/	/
C[C@H](CO)N1C[C@H](C)[C@@H](CN(C)S(=O)(=O)c2ccccc2)OCCCC[C@H](C)Oc2ccc(NS(=O)(=O)c3ccc(Cl)cc3)cc2C1=O	86	/	/	/	/	/
CN(Cc1ccccc1)C(=O)c1ccc(Nc2nc(C(N)Cc3ccc(C(F)(F)F)cc3)cs2)nc1 (centres undefined)	87	/	/	95	.	.
Cc1ccc2c(=O)n3c(nc2c1)C(Cc1ccc(O)cc1)NC(=O)c1cc2ccccc2cc1-3 (centres undefined)	.	/	.	62	.	.
COC(=O)C[C@@H]1C[C@H]2c3cc(NS(C)(=O)=O)ccc3O[C@H]2[C@@H](CO)O1	.	/	/	/	/	/
O=C(Nc1nc(-c2ccc(S(=O)(=O)N3CCOCC3)cc2)cs1)c1ccccc1	.	.	.	.	.	.
Cc1cccc(C)c1OCC(O)CN1CCC(CN2C(=O)c3cccc4cccc(c34)C2=O)CC1 (centres undefined)	/	.	.	55	.	.
Cc1ccc(S(=O)(=O)N(C(=O)c2ccncc2)c2ccc(OC(=O)c3ccncc3)cc2)c(C)c1	.	.	.	52	.	.
COC(=O)c1ccc2c(=O)n(CCCCCC(=O)O)c(=O)[nH]c2c1	.	.	.	.	.	.
COc1ccc(N(C(=O)/C=C/C(=O)Nc2cc(C)on2)C(C(=O)NC2CCCC2)c2ccccc2C)cc1 (centres undefined)	71	.	.	.	.	.
Cc1noc(C)c1NC(=O)Nc1ccc2c(c1)CC(=O)N([C@@H](C)CO)C[C@H](C)[C@@H](CN(C)Cc1ccc3c(c1)OCO3)O2	.	/	/	/	/	/
O=C(CCN1C(=O)C2C3C=CC(C3)C2C1=O)N1CCN(c2ccccc2Cl)CC1 (centres undefined)	/	.	85	.	.	.
COCC(=O)N1CCCCN2[C@H](C1)[C@@H](c1ccc(-c3ccc(C)cc3)cc1)[C@@H]2CO	115.4	/	/	/	/	/
CCNC(=O)CC1C(=O)N(C)C(=S)N1NC(=O)c1ccc(Cl)cc1 (centres undefined)	/	.	.	.	.	.
CCN(C(=O)COC(=O)c1ccc(S(=O)(=O)N2CCCc3ccccc32)cc1)C1CCS(=O)(=O)C1 (centres undefined)	97.2	.	.	.	.	.
Cc1nc(SCC(=O)Nc2cccc(Cl)c2)n[nH]1	/	.	.	.	.	.
CCCNS(=O)(=O)c1ccc(CCC(=O)NCc2ccco2)cc1	.	.	.	.	.	.
Cc1ccc(/C=C2\CCOC2=O)cc1	.	.	.	.	.	.
COCC(=O)Nc1ccc2c(c1)C(=O)N(C)C[C@@H](OC)[C@@H](C)CN(Cc1ccncc1)[C@H](C)CO2	.	/	/	/	/	/
O=C(O)CCN1C(=O)/C(=C\c2ccncc2)SC1=S	.	.	.	.	.	.
C[C@@H]1CCCCO[C@@H](CN(C)C(=O)c2ccccc2)[C@@H](C)CN([C@H](C)CO)C(=O)c2cc(NC(=O)CCCCCC(=O)Nc3ccccc3N)ccc2O1	.	/	/	/	/	/
CC(C)C[C@@H](CN1CCC[C@H]1CN1C(=O)C(=O)NC[C@@H]1Cc1ccccc1)N1C[C@H](Cc2ccccc2)N(CC2CCCCCC2)C(=O)C1=O	65	/	/	/	.	/
O=C(C[C@@H]1C[C@@H]2c3cc(NC(=O)Nc4ccccc4F)ccc3O[C@@H]2[C@H](CO)O1)NCc1ccc(Oc2ccccc2)cc1	82.3	/	/	/	/	/
Cc1cc(SCC(=O)N/N=C/c2ccc(O)cc2O)c(C)cc1Br	.	.	.	.	.	92.6
N#CC(c1ccc(Cl)cc1)c1ccc2c(C(F)(F)F)cc(C(F)(F)F)nc2n1 (centres undefined)	/	79	52	52	.	89

Bioassay records as filed in PubChem.
